# Bioassay records from PubChem BioAssay.
# A selection: hits, their analogues and other compounds. The true share with any hit is near 3.2%.
# FBA Mtb inh: Mtb FBA enzyme inhibitors, primary screen, biochemical, fluorescence, strain H37Rv; inhibition, % at 1 µM; purified M. tuberculosis FBA, fluorescence read-out; Fructose-bisphosphate aldolase (Mycobacterium tuberculosis (strain ATCC 25618 / H37Rv)), …; 360,000 compounds, 2.3% hits; in the data active means inhibition above about 27%;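 further: 0% = vehicle and 100% = reference inhibitor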
# Target sequence (P9WQA3 whole entry, looked up): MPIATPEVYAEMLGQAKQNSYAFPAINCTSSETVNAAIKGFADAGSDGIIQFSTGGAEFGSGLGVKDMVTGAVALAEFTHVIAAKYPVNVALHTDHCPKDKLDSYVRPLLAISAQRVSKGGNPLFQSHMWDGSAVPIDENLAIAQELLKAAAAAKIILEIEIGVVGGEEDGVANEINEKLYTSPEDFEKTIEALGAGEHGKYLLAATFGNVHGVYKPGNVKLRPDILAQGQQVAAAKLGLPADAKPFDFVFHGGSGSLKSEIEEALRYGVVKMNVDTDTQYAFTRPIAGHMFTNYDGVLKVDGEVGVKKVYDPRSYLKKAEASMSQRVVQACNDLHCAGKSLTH
# PrPC TRFRET: inhibitors of human cell surface prion protein PrPC, primary screen, cell-based, TR-FRET; Major prion protein (Homo sapiens), P04156; TR-FRET read-out; inhibition, % at 13.8 µM; 370,000 compounds, 0.43% hits; AID 720596, 2013; in the data active means inhibition above about 24%; further: 0% = median of the test wells and 100% = reference compound wells
# Y pestis TopoI: Yersinia pestis topoisomerase I inhibitors, primary screen, biochemical, cleavage product accumulation, plate reader, single point; DNA topoisomerase I (Yersinia pestis CO92); Y. pestis Topo-I cleavage product accumulation; activity, % at 10 µM; 360,000 compounds, 0.064% hits; in the data active means activity above about 50%, passing the limit was not always enough
# GDH-TPI counter: GDH-TPI coupling enzyme inhibitors, primary screen, artefact control for M. tuberculosis FBA inhibitor project, biochemical, absorbance, full deck | AID 588335, 2011 | inhibition, % at 4.8 µM | 360,000 compounds, 1.2% hits | GDH-TPI coupled enzyme counterscreen, NADH absorbance; in the data active means inhibition above about 30%;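 further: 0% = DMSO wells and 100% = wells lacking the enzyme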
# TcdB GH inh: TcdB glycohydrolase inhibitors, primary screen, biochemical, single point, plate reader | TcdB glycohydrolase enzymatic assay | Toxin B (Clostridioides difficile), P18177 | 350,000 compounds, 0.24% hits | AID 652162, 2013 | inhibition, % at 9.99 µM; in the data active means inhibition above about 10%
# * hit, by the source's call; . = not tested or not shown; + = active, no number.
SMILES,FBA Mtb inh,PrPC TRFRET,Y pestis TopoI,GDH-TPI counter,TcdB GH inh
Fc1ccc(-c2nc3ccccn3c2NCc2ccc3c(c2)OCO3)cc1,39*,14,4,15,-2
COc1ccc(-c2c(C)oc3c(CN4CCCCC4C)c(O)ccc3c2=O)cc1 (stereo unspecified),174*,4,2,10,0
Cc1cc(C)c(NC(=O)Cn2nnc(C(=O)NCc3ccco3)c2N)c(C)c1,7,-4,0,33*,1
COCC(=O)Nc1ccc2c(c1)C(=O)N(C)C[C@@H](OC)[C@@H](C)CN(C(=O)C1CCCC1)[C@H](C)CO2,.,.,.,.,-6
COc1ccc(/C=C2\SC(N)=NC2=O)cc1Br,-7,-21,-4,31*,1
COc1ccccc1-c1ccc([C@H]2[C@H](C#N)N(C(=O)C3CC3)[C@H]2CO)cc1,.,.,.,.,-5
Cc1cccn2c(=O)c(/C=C(\C#N)C(=O)NC3CCS(=O)(=O)C3)c(N3CC(C)OC(C)C3)nc12 (stereo unspecified),120*,-13,-1,7,2
C[C@H]1CN([C@@H](C)CO)C(=O)Cc2cc(NC(=O)Nc3ccc4c(c3)OCO4)ccc2O[C@@H]1CN(C)C(=O)NC1CCCCC1,.,.,.,.,0
CCNc1nc(C)c2cc(Br)c(=O)n(CC)c2n1,156*,3,8,40*,.
COc1ccccc1-c1coc2c(CN3CCN(CCO)CC3)c(O)ccc2c1=O,152*,5,-3,16,.
COc1ccc(S(=O)(=O)N2CCCCC2)cc1NC(=O)CSc1ncnc2ccccc12,3,10,10,-1,.
COc1ccc(C=CC(=O)c2ccc3cc(OC)c(OC)cc3c2)cc1OC,-4,11,11,31*,-1
COCCCNC(=O)c1c(N)n(/N=C/c2ccccn2)c2nc3ccccc3nc12,-3,-3,11,8,.
COc1ccc(NC2CCCN(C(=O)CN3CCOC3=O)C2)cc1OC (stereo unspecified),3,1,-1,-1,12*
CCc1ccc(NC(=O)C2=CC(c3ccc(OC)cc3)=NS(=O)(=O)N2C)cc1,-5,-7,1,10,76*
O=C(N[C@@H]1CC[C@@H](CCNS(=O)(=O)c2ccccc2)O[C@@H]1CO)c1cnccn1,.,.,.,.,-1
Cc1noc(C)c1S(=O)(=O)Nc1ccc2c(c1)C(=O)N([C@@H](C)CO)C[C@H](C)[C@H](CN(C)S(=O)(=O)c1ccc(F)cc1)OCCCC[C@H](C)O2,.,.,.,.,1
COc1ccc2c(-c3ccc(S(N)(=O)=O)cc3)c(-c3ccc(S(C)(=O)=O)cc3)sc2c1,+,-8,1,12,1
Cn1cnnc1SCC(=O)n1c2ccccc2c2ccccc21,0,0,13,6,.
CN(C)c1ccc(/C=N/NC(=O)c2ccccc2)cc1,0,11,-9,20,0
COc1ccccc1-c1ccc(C(=O)O)o1,131*,1,4,5,.
Cc1noc(C)c1NC(=O)Nc1ccc2c(c1)CC(=O)N([C@@H](C)CO)C[C@@H](C)[C@H](CN(C)Cc1ccc(C(=O)O)cc1)O2,.,.,.,.,1
CCCNC(=O)C[C@H]1CC[C@@H]2[C@H](COC[C@H](O)CN2C(=O)c2ccc(F)cc2)O1,.,.,.,.,0
CCS(=O)(=O)Nc1ccc(C2=NN(C(=O)c3ccco3)C(c3cccc(F)c3)C2)cc1 (stereo unspecified),5,14,-3,24,1
CNc1nc(-c2ccc3c(c2)CCN3C(=O)c2cccc(F)c2)cs1,1,5,0,31*,1
SMILES,FBA Mtb inh,PrPC TRFRET,Y pestis TopoI,GDH-TPI counter,TcdB GH inh
N=c1c(C(=O)NCc2ccc(F)cc2)cc2c(=O)n3ccccc3nc2n1Cc1ccco1,38*,-18,18,7,.
COC(=O)C[C@@H]1C=C[C@H](NC(=O)Nc2ccc(C(F)(F)F)cc2)[C@@H](CO)O1,.,.,.,.,-1
CCN(CC)Cc1c(O)ccc2cc(-c3nc4ccccc4n3C)c(=O)oc12,+,-8,-6,12,1
CC=Cc1ccc2n(c1=O)C[C@H]1[C@H](CO)[C@@H](C(=O)NC3CCCC3)N[C@@H]21 (mixture of isomers),.,.,.,.,-10
COc1ccc2c(C#CCCO)c(-c3ccc(S(C)(=O)=O)cc3)sc2c1,+,-1,4,29,0
COc1cccc(C2=CC(=O)CC(C)(C)C2)c1,4,-4,4,-3,3
Cc1ccc(NC(=O)C2CCN(S(=O)(=O)c3c(C)noc3/C=C/N(C)C)CC2)cc1,0,6,19,45*,3
C[C@@H]1CN([C@H](C)CO)C(=O)c2cc(C#CCN(C)C)cnc2O[C@@H]1CN(C)Cc1ccc(F)cc1,.,.,.,.,0
